Laboratory results taken from the supplement of paper PMC6763611.

Tested on: Plasmodium falciparum NF54
Assay: growth inhibition relative to untreated control; higher = more inhibition
Conditions: 1 µM; MM + chorismate end-products (CM screening medium); 72 h
Procedure, shortened: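 Two media were used: minimal RPMI, and minimal RPMI carrying the chorismate end-products folate, pABA, pHBA, tyrosine, phenylalanine and tryptophan at 2.2 μM, 7.3 μM, 7.3 μM, 111 μM and 90 μM for the first five. In these media, P. falciparum NF54 ring stages (1% hematocrit, 1% parasitemia, 100 μL/well) were exposed in dark 96-well half-area plates to a single 5 μM or 1 μM test-compound dose for 72 h at 37 °C. Growth inhibition was then assessed with SYBR Green against untreated wells, subtracting background from uninfected erythrocytes.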

Compound	growth inhibition [%]
CCNC(=O)C(C)Nc1nc(-c2cccnc2)nc2sc(C)c(C)c12 (stereo unspecified)	5.05
CCC(C)NC(=O)c1ccc(NC(=O)C2(c3ccccc3)CCCC2)cc1 (stereo unspecified)	58
O=C(NCCc1ccccc1)c1cc(-c2cccnc2)cnc1NCC1CC1	77.5
Cc1ccc2cc(C3NC(=O)c4ccccc4N3)c(Cl)nc2c1 (stereo unspecified)	86
COc1ccc(-c2nc(-c3cccc(NC(=O)Cc4ccc(F)cc4)c3)no2)cc1OC	46.5
Brc1c(-c2ccc3c(c2)OCO3)nc2ncccn12	< 0
CNC(=O)C1Cc2ccccc2N1C(=O)Cc1ccc(F)cc1 (stereo unspecified)	10.9
CCCn1nnc(NC(=O)COc2ccc(C3CCCCC3)cc2)n1	6.74
Brc1cncc(-c2cc(NCCCn3ccnc3)nc(-c3ccccc3)n2)c1	> 100
COc1ccc(S(=O)(=O)Nc2ccc(CN3CCN(C(=O)c4cccc(C#N)c4)CC3)cc2)cc1	0.529
NCCC(O)C(=O)N[C@@H]1C[C@H](N)[C@@H](OC2O[C@H](CN)[C@@H](O)[C@H](O)[C@H]2O)[C@H](O)C1OC1O[C@H](CO)[C@@H](O)[C@H](N)[C@H]1O (stereo partly specified)	46
CC(C)n1ncc2c(C(=O)NCC(c3cccs3)N3CCOCC3)cc(-c3ccccc3)nc21 (stereo unspecified)	10
CCCS(=O)(=O)N1CCC(CO)(Cc2ccccc2C(F)(F)F)CC1	46.8
C[C@]1(COc2ccc(N3CCC(Oc4ccc(OC(F)(F)F)cc4)CC3)cc2)Cn2cc([N+](=O)[O-])nc2O1	2.53
COc1cc(CN2CCC3(C=Cc4ccccc43)CC2)cc2c1OCO2	> 100
Cc1cc(NCC(C)C)c2[nH]nc(-c3ccccc3)c2n1	89.6
CC(C)C(Oc1cccc2ccccc12)C(=O)O (stereo unspecified)	17.4
CC(=O)NC[C@@H]1CN(c2ccc(N3CCOCC3)c(F)c2)C(=O)O1	18.8
O=C(NCCN1CCCC1)c1cc(NCCCCN2CCC(F)(F)CC2)nc2ccc(Cl)cc12	100

Compound	growth inhibition [%]
Cc1ccc2[nH]c3c(NCCN(C)C)ncnc3c2c1	97.6
Cc1ccc2oc(-c3cc(NC(=O)Cc4ccccc4)ccc3Cl)nc2c1	< 0
CC(C)(C(=O)Nc1ccc(F)cc1)n1cc(-c2ccccc2F)cn1	0.0824
COc1cncc(-c2cncc(N3CCN(c4ccncc4)CC3)n2)c1	> 100
O=C(Cn1ccnc1[N+](=O)[O-])NCc1ccccc1	20.5
CCc1nc2ccc(C(=O)NCc3ccc4c(c3)OCO4)cn2c1N(C)Cc1cccs1	21.4
CCCn1c(NC(=O)c2ccc3ccccc3n2)nc2ccccc21	38.2
COCC(C)NC(=O)CSc1ncnc2sc(-c3ccccc3)cc12 (stereo unspecified)	11.3
CNc1snc(C)c1C(=O)NCCOc1ccc(OC)cc1	42.3
CC(C)(C)OC(=O)N1CCN(c2cc(-c3ccc(Oc4ccccc4)cc3)n[nH]2)CC1	< 0
O=C(CN1CCOCC1)Nc1ccc2ncnc(Nc3ccc(OCc4cccc(F)c4)c(Cl)c3)c2c1	2.86
Cc1ccc(-c2nc(CN(Cc3ccccn3)C(C)C)cs2)o1	47.7
CC(C)(C)CN1C(=O)C(c2ccccc2)(c2ccccc2)N=C1N	45.9
CCC(Sc1nc2ccccc2o1)C(=O)Nc1nnc(C)s1 (stereo unspecified)	13.2
O=C(c1cc2ccccc2o1)N1CCN(Cc2ccc3c(c2)OCO3)CC1	15.1
Cc1cc(O)nc(-n2nc(C)cc2C)n1	5.27
COC(=O)c1ccc(F)cc1NS(=O)(=O)c1cccc(-c2cnn(Cc3ccccc3)c2)c1	33.2
Cc1nn2c(O)c3c(nc2c1-c1ccc(F)cc1)CCCC3	11
CC(C)C(NC(=O)Cc1cccc2ccccc12)C(=O)Nc1cccc(C#N)c1 (stereo unspecified)	89.9

Same assay, conditions: 1 µM; minimal medium (MM); 72 h

Compound	growth inhibition [%]
CCNC(=O)C(C)Nc1nc(-c2cccnc2)nc2sc(C)c(C)c12 (stereo unspecified)	< 0
CCC(C)NC(=O)c1ccc(NC(=O)C2(c3ccccc3)CCCC2)cc1 (stereo unspecified)	17.8
O=C(NCCc1ccccc1)c1cc(-c2cccnc2)cnc1NCC1CC1	> 100
Cc1ccc2cc(C3NC(=O)c4ccccc4N3)c(Cl)nc2c1 (stereo unspecified)	82.6
COc1ccc(-c2nc(-c3cccc(NC(=O)Cc4ccc(F)cc4)c3)no2)cc1OC	42.7
Brc1c(-c2ccc3c(c2)OCO3)nc2ncccn12	< 0
CNC(=O)C1Cc2ccccc2N1C(=O)Cc1ccc(F)cc1 (stereo unspecified)	< 0
CCCn1nnc(NC(=O)COc2ccc(C3CCCCC3)cc2)n1	< 0
Brc1cncc(-c2cc(NCCCn3ccnc3)nc(-c3ccccc3)n2)c1	39.8
COc1ccc(S(=O)(=O)Nc2ccc(CN3CCN(C(=O)c4cccc(C#N)c4)CC3)cc2)cc1	< 0
NCCC(O)C(=O)N[C@@H]1C[C@H](N)[C@@H](OC2O[C@H](CN)[C@@H](O)[C@H](O)[C@H]2O)[C@H](O)C1OC1O[C@H](CO)[C@@H](O)[C@H](N)[C@H]1O (stereo partly specified)	17.2
CC(C)n1ncc2c(C(=O)NCC(c3cccs3)N3CCOCC3)cc(-c3ccccc3)nc21 (stereo unspecified)	9.61
CCCS(=O)(=O)N1CCC(CO)(Cc2ccccc2C(F)(F)F)CC1	69.6
C[C@]1(COc2ccc(N3CCC(Oc4ccc(OC(F)(F)F)cc4)CC3)cc2)Cn2cc([N+](=O)[O-])nc2O1	3.49
COc1cc(CN2CCC3(C=Cc4ccccc43)CC2)cc2c1OCO2	< 0
Cc1cc(NCC(C)C)c2[nH]nc(-c3ccccc3)c2n1	94.3
CC(C)C(Oc1cccc2ccccc12)C(=O)O (stereo unspecified)	13.6
CC(=O)NC[C@@H]1CN(c2ccc(N3CCOCC3)c(F)c2)C(=O)O1	11.7
O=C(NCCN1CCCC1)c1cc(NCCCCN2CCC(F)(F)CC2)nc2ccc(Cl)cc12	98.4

Compound	growth inhibition [%]
Cc1ccc2[nH]c3c(NCCN(C)C)ncnc3c2c1	96.5
Cc1ccc2oc(-c3cc(NC(=O)Cc4ccccc4)ccc3Cl)nc2c1	6.84
CC(C)(C(=O)Nc1ccc(F)cc1)n1cc(-c2ccccc2F)cn1	< 0
COc1cncc(-c2cncc(N3CCN(c4ccncc4)CC3)n2)c1	> 100
O=C(Cn1ccnc1[N+](=O)[O-])NCc1ccccc1	< 0
CCc1nc2ccc(C(=O)NCc3ccc4c(c3)OCO4)cn2c1N(C)Cc1cccs1	< 0
CCCn1c(NC(=O)c2ccc3ccccc3n2)nc2ccccc21	20.1
COCC(C)NC(=O)CSc1ncnc2sc(-c3ccccc3)cc12 (stereo unspecified)	< 0
CNc1snc(C)c1C(=O)NCCOc1ccc(OC)cc1	< 0
CC(C)(C)OC(=O)N1CCN(c2cc(-c3ccc(Oc4ccccc4)cc3)n[nH]2)CC1	18
O=C(CN1CCOCC1)Nc1ccc2ncnc(Nc3ccc(OCc4cccc(F)c4)c(Cl)c3)c2c1	9.8
Cc1ccc(-c2nc(CN(Cc3ccccn3)C(C)C)cs2)o1	20.3
CC(C)(C)CN1C(=O)C(c2ccccc2)(c2ccccc2)N=C1N	45.7
CCC(Sc1nc2ccccc2o1)C(=O)Nc1nnc(C)s1 (stereo unspecified)	0.545
O=C(c1cc2ccccc2o1)N1CCN(Cc2ccc3c(c2)OCO3)CC1	12.4
Cc1cc(O)nc(-n2nc(C)cc2C)n1	< 0
COC(=O)c1ccc(F)cc1NS(=O)(=O)c1cccc(-c2cnn(Cc3ccccc3)c2)c1	37.7
Cc1nn2c(O)c3c(nc2c1-c1ccc(F)cc1)CCCC3	13.4
CC(C)C(NC(=O)Cc1cccc2ccccc12)C(=O)Nc1cccc(C#N)c1 (stereo unspecified)	86.3
